Laboratory results as given in the supplement of paper PMC10849652.
Of roughly 8,800 targets only a part is listed; those with a hit were picked by preference. About 0.5% of all pairs of compound and target were hits. Unmarked numbers belong to inactive results.

Key:
Assay in all cases: log2 fold change, soluble protein after heating vs DMSO (PISA); higher = thermal stabilisation; K562 lysate, 10 uM; active = over 0.2 and 3.5 SD of the protein, either way, in both replicates (recomputed)
[1] = compound: COC(=O)N[C@@H](C)CNc1nccc(-c2cn(C(C)C)nc2-c2cc(Cl)cc(NS(C)(=O)=O)c2F)n1 [encorafenib]
Outline: (§1)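 Thermal stability, expressed as log-two fold change relative to solvent controls, is given from duplicates. Crude K562 extract in PBS pH 7.4 with 1 mM MgCl2, at 1 mg/mL protein, was treated with 10 μM compound for 30 min and heated in aliquots for 3 min across 48°C-58°C. After pooling, adjustment to 0.5% NP-40 at 4°C and centrifugation at 21,000xg for 90 min, supernatant protein was measured by TMTpro 16plex LC-MS/MS with channel sums equalised.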

[2] = compound: COC(=O)[C@H](CCSC)NC(=O)C1=C(C=C(C=C1)NC[C@H](CS)N)C2=CC=CC=C2
Outline: as §1

[3] = compound: C[C@@H](Oc1cc(-c2cnn(C3CCNCC3)c2)cnc1N)c1c(Cl)ccc(F)c1Cl [crizotinib]
Outline: as §1

[4] = compound: Cc1cc(Nc2cc(N3CCN(C)CC3)nc(Sc3ccc(NC(=O)C4CC4)cc3)n2)n[nH]1 [tozasertib]
Outline: as §1

[5] = compound: Cc1ccc(-n2nc(C(C)(C)C)cc2NC(=O)Nc2ccc(OCCN3CCOCC3)c3ccccc23)cc1 [doramapimod]
Outline: as §1

[6] = compound: CN1CC[C@H](c2c(O)cc(O)c3c(=O)cc(-c4ccccc4Cl)oc23)[C@H](O)C1 [alvocidib]
Outline: as §1

[7] = compound: CN1CCc2c(c3ccccc3n2Cc2ccc(C(=O)NO)cc2)C1 [Tubastatin A]
Outline: as §1

[8] = compound: CNC(=O)C1=CC=CC=C1NC2=NC(=NC=C2Cl)NC3=C(C=C(C=C3)N4CCOCC4)OC
Outline: as §1

[9] = compound: CNc1nc(-c2ccc3c(N)n[nH]c3c2)cc(N2C[C@@H](C(=O)NC3CCCCC3)CC[C@H]2C)n1
Outline: as §1

[10] = compound: C[C@H](C1=CC=C(C=C1)C(=O)NC2=C3C=CNC3=NC=C2)N
Outline: as §1

[11] = compound: C[C@H](Nc1ncnc2nc[nH]c12)c1cc2cccc(Cl)c2c(=O)n1-c1ccccc1 [duvelisib]
Outline: as §1

[12] = compound: Cc1cc(Nc2cc(CN3CCOCC3)c3nc(C)c(Cc4ccc(Cl)cc4F)n3n2)n[nH]1 [gandotinib]
Outline: as §1

[13] = compound: Cc1cccc(CC(=O)N2CCc3c2ccc(-c2cn(C)c4ncnc(N)c24)c3F)n1
Outline: as §1

[14] = compound: CNC(=O)c1ccc(Nc2ncc(C(F)(F)F)c(NCc3nccnc3N(C)S(C)(=O)=O)n2)cc1 [defactinib]
Outline: as §1

[15] = compound: COc1cc(Nc2ncc3c(n2)-c2ccc(Cl)cc2C(c2c(F)cccc2OC)=NC3)ccc1C(=O)O [alisertib]
Outline: as §1

[16] = compound: COc1cc2ncnc(Nc3ccc(F)c(Cl)c3)c2cc1OCCCN1CCOCC1 [gefitinib]
Outline: as §1

[17] = compound: COc1cc2nc(-c3cc(F)ccc3O)nc(N[C@@H]3CNC[C@H]3C(C)(C)O)c2cc1OC
Outline: as §1

[18] = compound: CS(=O)(=O)CCNCc1ccc(-c2ccc3ncnc(Nc4ccc(OCc5cccc(F)c5)c(Cl)c4)c3c2)o1 [lapatinib]
Outline: as §1

[19] = compound: CS(=O)(=O)N1CCN(Cc2cc3nc(-c4cccc5[nH]ncc45)nc(N4CCOCC4)c3s2)CC1 [pictilisib]
Outline: as §1

[20] = compound: Cc1ccc(NC(=O)c2ccc(CN3CC[C@H](N(C)C)C3)c(C(F)(F)F)c2)cc1Nc1nccc(-c2cncnc2)n1 [bafetinib]
Outline: as §1

Sequence of UniProt Q99755 (Q99755 whole entry, looked up): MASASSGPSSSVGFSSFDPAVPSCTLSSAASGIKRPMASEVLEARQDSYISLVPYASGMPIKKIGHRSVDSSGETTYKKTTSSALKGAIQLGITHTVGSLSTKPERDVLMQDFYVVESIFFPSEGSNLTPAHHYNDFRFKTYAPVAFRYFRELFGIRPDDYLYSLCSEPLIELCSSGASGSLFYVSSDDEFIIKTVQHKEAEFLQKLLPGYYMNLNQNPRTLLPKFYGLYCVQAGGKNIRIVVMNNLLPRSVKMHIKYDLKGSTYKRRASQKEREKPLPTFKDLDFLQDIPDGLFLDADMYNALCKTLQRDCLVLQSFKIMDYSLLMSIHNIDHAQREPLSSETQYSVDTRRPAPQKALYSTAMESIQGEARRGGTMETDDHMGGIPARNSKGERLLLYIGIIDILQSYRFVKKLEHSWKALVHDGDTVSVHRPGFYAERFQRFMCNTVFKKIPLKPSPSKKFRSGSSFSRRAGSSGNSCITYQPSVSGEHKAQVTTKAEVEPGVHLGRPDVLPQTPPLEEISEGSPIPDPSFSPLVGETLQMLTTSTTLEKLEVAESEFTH
Sequence of UniProt P41247 (P41247 whole entry, looked up): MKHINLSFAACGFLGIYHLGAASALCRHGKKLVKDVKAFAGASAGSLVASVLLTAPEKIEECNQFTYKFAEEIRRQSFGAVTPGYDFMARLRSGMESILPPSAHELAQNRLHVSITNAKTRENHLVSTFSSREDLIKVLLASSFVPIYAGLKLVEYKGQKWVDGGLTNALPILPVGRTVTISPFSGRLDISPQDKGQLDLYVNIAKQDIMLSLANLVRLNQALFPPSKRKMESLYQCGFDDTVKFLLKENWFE
Sequence of UniProt A8CG34 (A8CG34 whole entry, looked up): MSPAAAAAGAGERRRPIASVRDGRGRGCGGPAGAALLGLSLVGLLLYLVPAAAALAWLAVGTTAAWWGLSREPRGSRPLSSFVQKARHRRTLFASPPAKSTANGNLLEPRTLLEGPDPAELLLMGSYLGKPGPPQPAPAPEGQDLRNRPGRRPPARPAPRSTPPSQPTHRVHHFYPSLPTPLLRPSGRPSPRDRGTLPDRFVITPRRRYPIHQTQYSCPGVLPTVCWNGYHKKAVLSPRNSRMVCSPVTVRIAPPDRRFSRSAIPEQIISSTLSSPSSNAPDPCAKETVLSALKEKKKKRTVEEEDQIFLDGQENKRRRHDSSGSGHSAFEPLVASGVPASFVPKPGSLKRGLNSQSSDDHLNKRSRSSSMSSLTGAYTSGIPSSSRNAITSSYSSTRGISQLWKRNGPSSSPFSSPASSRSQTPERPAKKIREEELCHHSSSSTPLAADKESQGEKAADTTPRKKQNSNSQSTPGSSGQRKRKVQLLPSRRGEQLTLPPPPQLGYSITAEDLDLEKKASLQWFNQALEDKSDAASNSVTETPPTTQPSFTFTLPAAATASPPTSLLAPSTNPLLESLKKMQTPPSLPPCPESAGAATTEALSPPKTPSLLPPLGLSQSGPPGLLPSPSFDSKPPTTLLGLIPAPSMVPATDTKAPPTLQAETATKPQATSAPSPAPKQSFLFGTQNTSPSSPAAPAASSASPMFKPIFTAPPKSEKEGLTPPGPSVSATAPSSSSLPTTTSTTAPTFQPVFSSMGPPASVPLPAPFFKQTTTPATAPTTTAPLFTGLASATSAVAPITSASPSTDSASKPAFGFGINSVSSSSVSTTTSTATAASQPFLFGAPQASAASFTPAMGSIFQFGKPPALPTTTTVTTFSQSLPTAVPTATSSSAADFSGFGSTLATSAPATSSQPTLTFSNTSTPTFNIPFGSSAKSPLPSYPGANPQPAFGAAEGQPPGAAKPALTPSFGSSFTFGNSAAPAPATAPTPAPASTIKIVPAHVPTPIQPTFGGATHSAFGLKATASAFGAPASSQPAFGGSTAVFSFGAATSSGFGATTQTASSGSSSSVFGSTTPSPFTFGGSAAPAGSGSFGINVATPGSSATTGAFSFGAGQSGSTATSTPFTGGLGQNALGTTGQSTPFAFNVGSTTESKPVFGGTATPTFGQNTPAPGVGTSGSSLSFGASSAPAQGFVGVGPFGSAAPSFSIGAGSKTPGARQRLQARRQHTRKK
Sequence of UniProt P78364 (P78364 whole entry, looked up): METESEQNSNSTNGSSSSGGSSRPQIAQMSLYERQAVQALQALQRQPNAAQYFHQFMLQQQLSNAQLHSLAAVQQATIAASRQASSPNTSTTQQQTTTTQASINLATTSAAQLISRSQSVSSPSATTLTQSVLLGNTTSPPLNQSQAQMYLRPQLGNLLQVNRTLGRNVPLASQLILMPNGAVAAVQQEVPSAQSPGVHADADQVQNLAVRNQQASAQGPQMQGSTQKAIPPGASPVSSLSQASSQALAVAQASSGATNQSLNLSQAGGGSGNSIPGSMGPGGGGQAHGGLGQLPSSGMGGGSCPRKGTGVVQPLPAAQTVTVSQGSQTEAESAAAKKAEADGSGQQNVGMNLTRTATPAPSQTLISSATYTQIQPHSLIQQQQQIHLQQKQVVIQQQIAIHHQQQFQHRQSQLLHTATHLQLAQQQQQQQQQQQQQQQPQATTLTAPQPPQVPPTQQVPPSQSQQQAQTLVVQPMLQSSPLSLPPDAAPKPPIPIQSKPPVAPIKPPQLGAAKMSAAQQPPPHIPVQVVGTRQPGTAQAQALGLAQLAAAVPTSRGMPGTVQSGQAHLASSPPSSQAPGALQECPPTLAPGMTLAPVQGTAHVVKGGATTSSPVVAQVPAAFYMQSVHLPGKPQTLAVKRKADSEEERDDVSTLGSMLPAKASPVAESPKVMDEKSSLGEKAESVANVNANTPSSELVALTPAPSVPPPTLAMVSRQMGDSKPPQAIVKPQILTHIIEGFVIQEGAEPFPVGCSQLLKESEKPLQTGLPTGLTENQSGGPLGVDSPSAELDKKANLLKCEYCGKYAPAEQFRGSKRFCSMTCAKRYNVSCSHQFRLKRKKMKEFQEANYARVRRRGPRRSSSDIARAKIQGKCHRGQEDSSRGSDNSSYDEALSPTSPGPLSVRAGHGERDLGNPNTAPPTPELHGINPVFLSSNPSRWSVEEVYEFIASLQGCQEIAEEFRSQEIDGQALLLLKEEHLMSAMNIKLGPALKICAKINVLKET
Sequence of UniProt Q9BY49 (Q9BY49 whole entry, looked up): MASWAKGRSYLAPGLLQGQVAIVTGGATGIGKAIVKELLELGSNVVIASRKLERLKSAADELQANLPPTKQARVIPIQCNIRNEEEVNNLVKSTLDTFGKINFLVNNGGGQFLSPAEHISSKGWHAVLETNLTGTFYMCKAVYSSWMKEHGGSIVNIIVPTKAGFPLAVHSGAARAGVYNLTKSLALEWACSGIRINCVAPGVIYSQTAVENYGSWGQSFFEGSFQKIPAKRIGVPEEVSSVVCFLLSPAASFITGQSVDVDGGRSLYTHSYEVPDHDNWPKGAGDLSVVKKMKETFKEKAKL
Sequence of UniProt Q05397 (Q05397 whole entry, looked up): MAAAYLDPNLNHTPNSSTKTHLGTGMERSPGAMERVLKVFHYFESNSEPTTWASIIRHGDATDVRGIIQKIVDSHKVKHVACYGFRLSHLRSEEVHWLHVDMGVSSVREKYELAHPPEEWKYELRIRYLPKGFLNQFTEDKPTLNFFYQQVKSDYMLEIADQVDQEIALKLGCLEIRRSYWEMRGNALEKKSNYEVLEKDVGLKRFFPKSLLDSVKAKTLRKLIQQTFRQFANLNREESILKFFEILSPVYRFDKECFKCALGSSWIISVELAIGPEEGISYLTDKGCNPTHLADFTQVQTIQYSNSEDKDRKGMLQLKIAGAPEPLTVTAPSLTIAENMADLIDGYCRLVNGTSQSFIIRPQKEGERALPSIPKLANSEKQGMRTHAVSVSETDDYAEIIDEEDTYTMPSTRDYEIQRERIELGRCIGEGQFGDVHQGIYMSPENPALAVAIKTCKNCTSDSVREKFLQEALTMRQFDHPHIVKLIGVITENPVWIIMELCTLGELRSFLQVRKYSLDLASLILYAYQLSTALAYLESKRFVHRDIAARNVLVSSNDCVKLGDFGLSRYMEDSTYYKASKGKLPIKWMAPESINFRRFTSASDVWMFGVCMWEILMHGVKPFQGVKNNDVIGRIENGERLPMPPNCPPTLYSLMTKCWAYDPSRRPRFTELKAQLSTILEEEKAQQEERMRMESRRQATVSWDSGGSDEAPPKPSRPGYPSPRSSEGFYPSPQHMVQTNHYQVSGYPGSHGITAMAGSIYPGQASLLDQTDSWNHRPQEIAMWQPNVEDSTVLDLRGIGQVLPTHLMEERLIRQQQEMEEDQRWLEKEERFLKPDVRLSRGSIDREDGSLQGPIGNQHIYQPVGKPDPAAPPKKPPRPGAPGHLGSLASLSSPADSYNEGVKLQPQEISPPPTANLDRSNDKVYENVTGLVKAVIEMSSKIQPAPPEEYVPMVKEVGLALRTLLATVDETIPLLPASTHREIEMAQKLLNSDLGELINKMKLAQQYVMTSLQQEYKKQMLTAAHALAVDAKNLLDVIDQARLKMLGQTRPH
Sequence of UniProt Q13362 (Q13362 whole entry, looked up): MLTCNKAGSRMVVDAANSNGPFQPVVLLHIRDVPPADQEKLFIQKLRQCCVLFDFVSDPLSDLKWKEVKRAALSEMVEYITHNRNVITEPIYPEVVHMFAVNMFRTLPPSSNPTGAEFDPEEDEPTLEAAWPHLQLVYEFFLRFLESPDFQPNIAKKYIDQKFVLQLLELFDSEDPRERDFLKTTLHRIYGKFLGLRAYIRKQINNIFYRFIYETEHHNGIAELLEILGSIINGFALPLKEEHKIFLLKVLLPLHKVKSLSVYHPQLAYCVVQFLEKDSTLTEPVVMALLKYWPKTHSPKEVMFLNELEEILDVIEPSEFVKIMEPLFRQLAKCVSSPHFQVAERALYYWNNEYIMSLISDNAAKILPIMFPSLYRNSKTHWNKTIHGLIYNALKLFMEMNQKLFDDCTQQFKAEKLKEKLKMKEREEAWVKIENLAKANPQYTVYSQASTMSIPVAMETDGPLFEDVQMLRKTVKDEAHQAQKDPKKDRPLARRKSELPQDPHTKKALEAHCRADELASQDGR
Sequence of UniProt P06454 (P06454 whole entry, looked up): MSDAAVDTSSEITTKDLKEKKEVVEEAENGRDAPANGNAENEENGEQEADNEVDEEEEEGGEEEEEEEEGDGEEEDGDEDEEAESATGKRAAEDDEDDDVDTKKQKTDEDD

Target | log2 fold change [1] | log2 fold change [2] | log2 fold change [3] | log2 fold change [4] | log2 fold change [5] | log2 fold change [6] | log2 fold change [7] | log2 fold change [8] | log2 fold change [9] | log2 fold change [10] | log2 fold change [11] | log2 fold change [12] | log2 fold change [13] | log2 fold change [14] | log2 fold change [15] | log2 fold change [16] | log2 fold change [17] | log2 fold change [18] | log2 fold change [19] | log2 fold change [20]
PHOSPHO2 (UniProt C9JD35) | 0.018 | -0.36 | 0.02 | 0.234 | -0.084 | – | – | – | – | – | – | – | – | – | – | – | – | – | – | –
NA (UniProt Q4G0T1) | – | – | 0.023 | – | 0.042 | -0.132 | -0.272 | -0.115 | -0.062 | -0.044 | 0.035 | -0.015 | 0.034 | – | – | – | – | – | – | –
PDE4DIP (UniProt E9PS60) | -0.059 | -0.039 | -0.034 | -0.026 | 0.075 | -0.111 | – | -0.02 | -0.089 | -0.688 (active) | -0.077 | 0.233 | 0.147 | 0.056 | 0.013 | 0.005 | – | – | – | –
PCBP2 (UniProt F8VRH0) | – | – | 0.023 | – | -0.01 | -0.1 | 0.067 | -0.123 | – | -0.116 | – | -0.042 | 0.072 | – | 0.231 | 0.045 | 0.096 | -0.148 | – | –
PFN1 (UniProt I3L3D5) | 0.157 | 0.058 | – | -0.051 | – | 0.045 | -0.01 | – | – | 0.524 (active) | – | -0.15 | 0.015 | – | 0.028 | 0.062 | -0.195 | 0.066 | -0.062 | -0.19
PHC1 (UniProt P78364) | 0.059 | -0.062 | 0.063 | 0.022 | -0.254 | – | – | – | 0.184 | – | -0.025 | – | – | 0.005 | -0.017 | -0.101 | – | – | -0.025 | 0
PPME1 (UniProt Q9Y570) | -0.029 | -0.059 | – | 0.072 | – | – | – | 0.125 | -0.065 | – | -0.017 | – | – | – | – | – | 0.014 | 0.002 | 0.038 | -0.081
PNPLA4 (UniProt P41247) | -0.076 | 0.125 | -0.098 | -0.011 | 0.825 (active) | 0.074 | 0.147 | – | -0.17 | 0.121 | 0.021 | -0.019 | -0.138 | -0.148 | – | – | – | – | – | –
PUF60 isoform 2 (UniProt Q9UHX1) | 0.039 | -0.12 | 0.005 | -0.161 | -0.058 | 0.223 | 0.003 | 0.264 | – | 1.05 (active) | – | -0.09 | -0.09 | 0.108 | -0.076 | 0.044 | 0.038 | -0.038 | -0.003 | -0.006
PTK2 isoform 2 (UniProt Q05397) | -0.058 | -0.129 | – | 0.125 | – | – | – | 0.003 | 0.018 | – | 0.298 | – | – | – | – | – | 0.053 | 0.049 | 0.067 | -0.087
POLR2M (UniProt Q6EEV4) | -0.001 | -0.081 | -0.064 | 0.055 | -0.041 | 0.085 | – | 0.075 | 0.108 | 0.026 | -0.049 | -0.154 | 0.046 | 0.125 | – | – | 0.038 | 0.047 | -0.07 | -0.116
PTMA isoform 2 (UniProt P06454) | – | – | – | – | – | – | – | – | – | – | – | – | – | – | – | – | – | – | -0.053 | -0.02
PRG4 (UniProt Q92954) | – | – | -0.118 | – | 0.201 | -0.826 (active) | 0.103 | – | 0.204 | -1.36 (active) | 0.042 | 0.051 | 0.278 | – | -0.045 | -0.076 | 0.093 | -0.097 | -0.408 | -0.238
PPP2R5C isoform 2 (UniProt Q13362) | – | – | 0.234 | – | -0.043 | -0.004 | 0.044 | -0.028 | 0.001 | -0.021 | -0.064 | 0.026 | -0.005 | -0.024 | 0.058 | -0.062 | – | – | 0.151 | 0.103
PPP1R12B isoform 6 (UniProt O60237) | -0.011 | 0.145 | -0.347 | -0.015 | 0.047 | – | 0.081 | 0.006 | 0.016 | – | 0.036 | – | – | -0.046 | – | – | 0.072 | -0.079 | 0.017 | 0.05
PIP5K1A (UniProt Q99755) | – | – | -0.168 | – | 0.093 | 0.077 | -0.043 | 0.027 | -0.074 | 0.03 | -0.043 | -0.013 | -0.034 | – | -0.121 | -0.024 | -0.023 | -0.117 | 0.07 | -0.062
PRRG1 (UniProt O14668) | – | – | – | – | – | – | -0.032 | – | – | – | – | – | – | – | – | – | – | – | – | –
PECR (UniProt Q9BY49) | 0.101 | -0.184 | – | -0.053 | – | – | – | – | – | – | – | – | – | – | – | – | – | – | – | –
PRKD3 (UniProt O94806) | 0.077 | 0.233 | -0.199 | 0.092 | -0.075 | -0.308 | -0.014 | -0.066 | – | -0.643 (active) | – | 0.423 | 0.46 | 0.059 | 0.139 | -0.051 | 0.087 | 0.031 | 0.019 | -0.086
PRIMPOL (UniProt Q96LW4) | 0.055 | -0.37 | -0.097 | -0.031 | 0.014 | – | -0.159 | 0.036 | 0.071 | – | 0.003 | – | – | 0.076 | -0.113 | 0.045 | – | – | 0.02 | -0.225
PREP (UniProt H0Y5Y0) | – | – | – | – | – | 0.082 | – | – | – | -0.304 | – | 0.113 | -0.153 | – | – | – | 0.03 | -0.029 | – | –
PFN3 (UniProt P60673) | 0.125 | -0.28 | -0.046 | 0.155 | 0.083 | -0.182 | – | – | – | -0.458 | – | 0.119 | 0.193 | -0.109 | -0.047 | 0.075 | 0.154 | -0.199 | – | –
PPP2CA (UniProt E7ESG8) | – | – | – | – | – | – | – | – | – | – | – | – | – | – | 0.139 | -0.034 | – | – | – | –
PHGDH, A0A286YFE1 | – | – | – | – | – | – | – | – | -0.19 | – | 0.244 | – | – | – | – | – | -0.114 | -0.214 | 0.114 | -0.313
POM121C (UniProt A8CG34) | – | – | – | – | – | -0.089 | 0.124 | 0.069 | – | 0.007 | – | 0.051 | -0.091 | – | – | – | -0.076 | 0.164 | 0.19 | 0.135
